Results: PubChem BioAssay (EPA / NIEHS)
Active and inactive are the calls of the source. How the source made its calls: active means hit-call score of the fitted dose curve at least 0.9, where 1 is the maximum; inactive means score below 0.9.

Tested on: not listed separately
Assay: CCTE_Padilla_ZF_Score.Any: CCTE's 144 Hour Post-fertilization zebrafish Assay Score for Any Mortality or Malformation, Padilla Lab (AID 2284416)
Procedure, shortened: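 Wild-type zebrafish embryos with chorions, one per well in 10% Hanks' from 6–8 hpf, dosed in sealed plates at 26 C, 14:10 h light:dark; rinsed at 5 dpf; blinded scoring at 6 dpf for death or malformation, versus DMSO.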
In the case of `OCC(F)(F)C(F)(F)C(F)(F)CO`, the outcome is reported as “inactive”.
In the case of `O=S(=O)(O)CCC(F)(F)C(F)(F)C(F)(F)C(F)(F)F`, the outcome is reported as “inactive”.
For `O=C(Cl)C(F)(F)C(F)(F)C(F)(F)C(F)(F)C(F)(F)C(F)(F)F`, the AC50 was 76.8 µM (active).
For `C=CC(=O)OCC(F)(F)C(F)(F)C(F)(F)COC(=O)C=C`, the AC50 was 8.95 µM (active).
For `OCC(O)CC(F)(F)C(F)(F)C(F)(F)C(F)(F)F` (centres undefined), the outcome was “inactive”.
For `CNS(=O)(=O)C(F)(F)C(F)(F)C(F)(F)C(F)(F)C(F)(F)C(F)(F)C(F)(F)C(F)(F)F`, the AC50 was 0.778 µM (active).
For `O=S(=O)(OCC(F)(F)F)C(F)(F)C(F)(F)C(F)(F)C(F)(F)F`, the AC50 was 33.3 µM (active).
With `OCC(F)(F)C(F)(F)C(F)(F)C(F)(F)C(F)(F)C(F)(F)C(F)(F)C(F)(F)CO` the AC50 was 5.84 µM (active).
In the case of `FC(F)(F)C(F)(F)C(F)(F)C(F)(F)C(F)(F)C(F)(F)C(F)(F)CCI`, the outcome is reported as “inactive”.
For `OCC(O)CC(F)(F)C(F)(F)C(F)(F)C(F)(F)C(F)(F)C(F)(F)C(F)(F)C(F)(F)F` (centres undefined), the AC50 was 9.82 µM (active).
In the case of `OCC(F)(F)C(F)(F)C(F)(F)C(F)(F)C(F)(F)C(F)(F)CO`, the AC50 is reported as 62.4 µM (active).
In the case of `O=C(F)C1(F)C(F)(F)C(F)(F)C(F)(F)C(F)(F)C1(F)F`, the outcome is reported as “inactive”.
With `C=CC(=O)OCC(F)(F)C(F)(F)C(F)(F)C(F)(F)C(F)(F)C(F)(F)C(F)(F)C(F)F` the outcome was “inactive”.
With `O=C(O)C(F)(F)C(F)(F)C(F)(F)C(F)(F)C(F)(F)C(F)(F)C(F)F` the outcome was “inactive”.
For `O=C(Cl)C(F)(F)C(F)(F)C(F)(F)C(F)(F)C(F)(F)C(F)(F)C(F)(F)F`, the AC50 was 86.8 µM (active).
With `OCCCC(F)(F)C(F)(F)C(F)(F)C(F)(F)C(F)(F)C(F)(F)C(F)(F)C(F)(F)F` the outcome was “inactive”.
With `C[Si](Cl)(Cl)CCC(F)(F)C(F)(F)C(F)(F)C(F)(F)C(F)(F)C(F)(F)F` the outcome was “inactive”.
With `NC(=O)C(F)(F)C(F)(F)C(F)(F)C(F)(F)C(F)(F)C(F)(F)C(F)(F)F` the outcome was “inactive”.
With `CCOC(=O)CC(=O)C(F)(F)C(F)(F)F` the outcome was “inactive”.

Tested on: TTR (gene 7276)
Assay: CCTE_GLTED_hTTR_0.125uM: CCTE's human Transthyretin (hTTR) Inhibition Assay, with 0.125uM TTR, Great Lakes Toxicology and Ecology Division (GLTED) Lab (AID 2284431);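 further: hits lower the fluorescence signal relative to DMSO baseline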
Procedure, shortened: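 Activity is defined as decreased ANSA fluorescence (ex 380, em 475) from human transthyretin, 0.125uM, following 2-hour chemical exposure in a cell-free setup, with DMSO as baseline.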
In the case of `CCC(Cc1c(I)cc(I)c(N)c1I)C(=O)O` (centres undefined), the AC50 is reported as 2.1 µM (active).
In the case of `CCN=c1cc2oc3cc(NCC)c(C)cc3c(-c3ccccc3C(=O)OCC)c-2cc1C`, the AC50 is reported as 32.2 µM (active).
For `CCN=C1C=CC(=C(c2ccc(N(CC)CC)cc2)c2ccc(N(CC)CC)cc2)c2ccccc21`, the AC50 was 1.85 µM (active).
In the case of `CCCCCCCC/C=C\CCCCCCCC(=O)N(C)CC(=O)O`, the AC50 is reported as 3.75 µM (active).
For `O=C(c1ccccc1)c1ccc(O)cc1O`, the AC50 was 0.0464 µM (active).
